Compounds without any hit were thinned out: in the full panel of roughly 79,000, 15% have a hit. No stated cut-off is given here; in the data, active means growth inhibition above about 70%; inactive means the rest.
Legend:
[1] = NCI Yeast Anticancer Drug Screen. Data for the rad50 strain (AID 155);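 further: 0% = growth of vehicle-only cultures of the same strain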; conditions: S. cerevisiae rad50 strain growth inhibition; at 50.0 µM; active compounds read high
How it was run: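 Readout: growth inhibition relative to vehicle-treated cultures. Compound exposure was carried out in a genetically defined yeast strain deficient in DNA damage repair.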

[2] = NCI Yeast Anticancer Drug Screen. Data for the mec2-1 strain (AID 157); conditions: S. cerevisiae mec2-1 strain, at 50.0 µM, active compounds read high
How it was run: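 Vehicle-treated cultures served as reference for growth inhibition of compound-exposed mec2-1 yeast.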

[3] = NCI Yeast Anticancer Drug Screen. Data for the cln2 rad14 strain (AID 165);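 further: 0% = growth equal to vehicle treated cultures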; conditions: S. cerevisiae cln2 rad14 strain, at 50.0 µM, active compounds read high
How it was run: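 Each compound was tested on cln2 rad14 yeast. Inhibition of growth was calculated against vehicle-exposed controls.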

[4] = NCI Yeast Anticancer Drug Screen. Data for the bub3 strain (AID 167); conditions: S. cerevisiae bub3 mutant strain, at 50.0 µM, active compounds read high
How it was run: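 Readout: yeast growth inhibition, expressed relative to vehicle-only wells. The test organism is a mutant strain from a panel with lesions in DNA repair or checkpoint genes.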

[5] = NCI Yeast Anticancer Drug Screen. Data for the mlh1 rad18 strain (AID 175); conditions: S. cerevisiae mlh1 rad18 strain growth inhibition; at 50.0 µM; active compounds read high
How it was run: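 Vehicle-treated cultures served as the reference for growth inhibition in a yeast strain carrying DNA damage repair alterations exposed to each compound.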

[6] = NCI Yeast Anticancer Drug Screen. Data for the sgs1 mgt1 strain (AID 161);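 further: 0% = growth of cultures given vehicle only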; conditions: S. cerevisiae sgs1 mgt1 strain, at 50.0 µM, active compounds read high
How it was run: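 Genetically altered yeast, compound exposure, growth inhibition relative to vehicle.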

Measured: growth inhibition

N#CCc1c(-c2ccccn2)[nH]c2ccccc12
inactive: [1] 9.25% | [2] 1.35% | [3] 18.8% | [4] -11.2% | [5] 12%

CCCCCCCCCCCCCCCCc1c(C(=O)OC)nc(NN)[nH]c1=O
inactive: [1] -6.3% | [2] 5.2% | [3] -2.85% | [4] 2.1% | [5] -12.8%

CC(=O)OC1C(C)OC(n2cnc3c(=O)[nH]cnc32)C1OC(C)=O (centres undefined)
inactive: [1] 2.95% | [6] -0.45% | [3] -3.45% | [4] -2% | [5] 10.8%

O=S1Cc2nc3ccccc3n2C1c1c(F)cccc1F (centres undefined)
inactive: [1] 1.25% | [6] -4% | [3] 21.6% | [4] 3.6% | [5] -18.8%

C#CCn1cnc2c1c(=O)n(C)c(=O)n2C
inactive: [1] 10.2% | [6] -7.35% | [3] -0.8% | [4] -11.7% | [5] -10.7%

O=[N+]([O-])c1c(Cl)cc(Cl)c([N+](=O)[O-])c1-c1ccccc1
inactive: [1] -17.1% | [6] -14.3% | [3] 7.75% | [4] 14.2% | [5] -31.7%

NC(CCCC(N)P(=O)(O)c1ccccc1)P(=O)(O)c1ccccc1 (centres undefined)
inactive: [1] -37.9% | [6] -63.5% | [3] -9.65% | [4] -45.5% | [5] -46.6%

COc1cc([N+](=O)[O-])ccc1NC(=O)c1cccc([N+](=O)[O-])c1C(=O)O
inactive: [1] 5% | [6] 42.8% | [3] -9.5% | [4] -16.8% | [5] 24.6%

CC(C)(C)/C=C/N1N=NC(c2ccccc2)(c2ccccc2)C1=O
inactive: [1] 32.6% | [6] 23.1% | [3] -13.2% | [4] 22.1% | [5] 26.7%

NC1c2c(Cl)sc(Cl)c2C(=O)C1O (centres undefined)
inactive: [1] -0.8% | [6] -10.2% | [3] -3.6% | [4] 4% | [5] -40.4%

COC(=O)c1cc(=O)c2ccc(Cl)cc2[nH]1
inactive: [1] -8.05% | [6] -10.9% | [3] -14.6% | [4] -18.3% | [5] -25.3%

C/C=C/[C@@H]1[C@H]2C(=O)[C@]3(Cl)[C@@H](/C=C/C)[C@@H]3C(=O)[C@@]12Cl
inactive: [1] 5.05% | [6] 6.45% | [3] 12.8% | [4] 10% | [5] 29.6%

Cc1ccc(C(=N)c2ccccc2Cc2cccc3ccccc23)c2ccccc12
inactive: [1] 12.4% | [6] -30.2% | [3] -36.9% | [4] -34.4% | [5] -15.6%

C[N+](C)(CCO)CCN1c2ccccc2Sc2ccccc21
inactive: [1] -3.1% | [6] 10.2% | [3] -23.6% | [4] -14.6% | [5] -3.7%

CC(=O)Nc1ccc([N+](=O)[O-])cc1[N+](=O)[O-]
inactive: [1] 3.35% | [6] -4.05% | [3] -37.9% | [4] -15.6% | [5] 3.95%

COc1c(NC(=O)c2ccc(C(=O)Nc3cccc([N+](=O)[O-])c3OC)cc2)cccc1[N+](=O)[O-]
inactive: [1] 22.3% | [6] -9% | [3] -20.6% | [4] -2.2% | [5] -1.3%

CCCCCCCCCC(CCCCCCCC(=O)O)NC(C)=O (centres undefined)
inactive: [1] 32.3% | [6] 7.45% | [3] 32.5% | [4] -18.1% | [5] 1.05%

CCCCN=Cc1ccc(Cl)cc1
inactive: [1] -2.65% | [6] -32.1% | [4] -19.9% | [5] -6%

O=C(NNc1nc(N2CCOCC2)nc(N2CCOCC2)n1)c1ccccc1
inactive: [1] 16.6% | [6] 10.9% | [3] 15.3% | [4] -5.05% | [5] -4.3%

CC(=O)Oc1ccc(NCNc2ccc(OC(C)=O)cc2)cc1
inactive: [1] -11.8% | [6] -3.2% | [3] -26.6% | [4] -2.25% | [5] -3.35%

Nc1ccc2c(c1)Cc1c-2cc(Br)c(N)c1Br
inactive: [1] 4.95% | [6] 9.5% | [3] -39.2% | [4] 1.9% | [5] -6.75%

O=C1NC(=O)C2C3CCC(C3)C12 (centres undefined)
inactive: [1] 13.6% | [6] -7.65% | [3] -41.8% | [4] 4.65% | [5] 0.4%

Cc1ccn2c(CCc3nnc4cc(C)ccn34)nnc2c1
inactive: [1] -1.4% | [6] -42.4% | [3] 0.4% | [4] -26.1% | [5] 12.3%

CCCNc1cc2c(cc1Br)-c1ccccc1C2=O
inactive: [1] -18.8% | [6] -10.2% | [3] -16.1% | [4] 19.1% | [5] -0.65%

CCCCCCSC#N
inactive: [1] 34.8% | [6] -8.75% | [3] 18.1% | [4] 15.2% | [5] 7.05%

CCCCCCCCSc1nc(Nc2cc(C(C)(C)C)c(O)c(C(C)(C)C)c2)nc(SCCCCCCCC)n1
inactive: [1] 41.6% | [6] 13.1% | [3] 34.1% | [4] -0.9% | [5] 28.4%

O=C(Nc1ccccc1CCl)Nc1ccccc1CCl
inactive: [1] -30.9% | [6] -15.8% | [3] 0.7% | [4] -23.2% | [5] -28.8%

C[N+]1(C)CCN(S(=O)(=O)c2ccccc2)c2ccccc21
inactive: [1] -10.1% | [6] -4.35% | [3] -7.95% | [4] -19.6% | [5] -18.4%

O=C(CCCSCCCC(=O)N/N=C/c1ccccc1O)N/N=C\c1ccccc1O
inactive: [1] 4.7% | [6] 4.95% | [3] 0.75% | [4] 6.65% | [5] 19.8%

O=C(O)c1ccc(C(=O)C2CC(C(=O)O)CCC2S(=O)(=O)O)cc1 (centres undefined)
inactive: [1] -10.1% | [6] -19.8% | [3] -30.6% | [4] -0.4% | [5] 17.1%

COc1ccc(/C=c2/s/c(=C(\C#N)c3nc4ccccc4[nH]3)n(-c3ccccc3)c2=O)cc1
inactive: [1] 4% | [6] -6.4% | [3] 13.9% | [4] -17.6% | [5] 13.2%

N#CCc1ccccc1-c1ccccc1
inactive: [1] 2.45% | [6] 11.4% | [3] -45.5% | [4] 5.6% | [5] -9.75%

N#CCCN(CCC#N)c1nc(-c2ccccc2)nc(N(CCC#N)CCC#N)n1
inactive: [1] -1.95% | [6] -1.75% | [3] 0.9% | [4] 2.75% | [5] 15.1%

C/C(=N\NC(N)=O)C(C)(C)O
inactive: [1] 26.8% | [6] 7.7% | [3] 12.4% | [4] 11.5% | [5] 13.6%

COC(=O)c1cc(C(=O)OC)c(C(=O)OC)cc1C(=O)OC
inactive: [1] -1.35% | [6] 15.8% | [3] -37.8% | [4] 4.2% | [5] 22.1%

CCNC(=O)c1cc2ccccc2cc1O
inactive: [1] 1.4% | [6] -6.5% | [3] -46% | [4] -15.7% | [5] 6.55%

O=C1CC(CC(=O)c2ccc(Br)cc2)C(=O)/C1=C(/O)c1ccc(Br)cc1 (centres undefined)
inactive: [1] 21.7% | [6] 36.8% | [3] 38% | [4] 22.9% | [5] 48.8%

CC1CC[N+]2(C)CCCC12 (centres undefined)
inactive: [1] 1.1% | [6] -5.3% | [3] -39.3% | [4] -23.9% | [5] -12.4%

COC(=O)c1cc2c(n1S(=O)(=O)c1ccc(C)cc1)C(=O)C(=O)c1[nH]cc(C(=O)OCc3ccccc3)c1-2
inactive: [1] 0.6% | [6] 20.6% | [3] 8.9% | [4] 14% | [5] 13.5%

CCc1ccccc1NC(=O)CC1NC(=O)CS1 (centres undefined)
inactive: [1] -8.95% | [6] 4.4% | [3] 9.9% | [4] -30.4% | [5] -21.4%

ClCc1c(-c2ccccc2)nn(-c2ccccc2)c1CCl
inactive: [1] 8.65% | [6] 38.5% | [3] 6.05% | [4] 57.5% | [5] 37%

CCC1(C)C=Cc2c(cc(OC)c3c(=O)c4ccccc4n(C)c23)O1 (centres undefined)
inactive: [1] -21.8% | [6] -33.8% | [3] -19.6% | [4] 4.05% | [5] -26.4%
